Over roughly 59,000 sequences, the read-out has its median near -0.00055; the lowest 2% begin near -2. Only a selection was taken, and the lowest values are over-represented in it overall.

This test in a line: Identification of proteins required for the processing of the EWS-FLI1 nascent transcript.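 Also: robust z of luciferase light less the median z of siRNAs with the same seed.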 The note with it: TC32 Ewing sarcoma NR0B1-luc vs CMV-luc (EWS-FLI1 target promoter against control promoter), 48 h; screened at 20 nM (by protocol). The procedure, abridged:
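TC32 Ewing sarcoma cells carrying NR0B1-promoter or CMV-promoter luciferase reporters were reverse-transfected with single siRNAs at 20 nM, three per gene genome-wide. Luminescence was read after 48 h and normalized to non-targeting controls.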
Regarding UGAUUUAAUCUUGCCGCCC against PHLDB1, the seed-corrected z-score came out at 0.669.
AAUACUCUCAGUUCGAAUG against TXNDC15: the seed-corrected z-score was 0.939.
Regarding AUCCCGACAAUCACCUUCC against DPAGT1, the seed-corrected z-score was -0.101.
UCAGCAUAUAGCAGGAUCC against NPR2 gave a seed-corrected z-score of -0.565.
UUUCGCAGUUGUAAGACCG against CROCCP3 had a seed-corrected z-score of 0.0641.
The value for UGCUUGAGCAGAAUGACCG against DIO2 was -2.14.
On to UCAUGAAUUGUGGCAGGCA against LINC00598, for which the seed-corrected z-score is 0.856.
In the case of UUAGAGUUGGUGAUGAGCA against GALK1, the seed-corrected z-score was 1.7.
The value for UUCUUGACUGCUGGUAUAG against C3orf30 was -0.465; that for UUCCAUAUUUAUUAGAGCC against PURG was 1.54; that for UUGAGAGUAGAGACUGAGC against MKL2 was -0.474.
As to UCAGUGCACGCAACUGUGU against TNXB, the seed-corrected z-score was determined as 0.0625.
On to UGGGUAUACAGUCAUCAUC against SLC38A9, for which the seed-corrected z-score was -2.9.
The value for UCUUUGCUAGGUAAAAAGC against PRUNE was 1.32.
The value for UGAACGUCCCGUCUGAGUG against SCT was -0.424; that for AAUGGAUUCAGUUACUUGC against TACSTD2 was -0.0397.
AUAUCAACAAGCCCAAUUC against KCNB2 showed a seed-corrected z-score of -0.883.
With AGUGGGAUAAGGGCUCUGA against TMEM132A, the seed-corrected z-score was -5.72.
The value for AACCGUGUAACCAUAGCUC against GABRQ was 0.126.
With UUAGAUACUCUGCAGGAUG against EPHA5, the seed-corrected z-score was 0.46.
For UCCAGAUUCAAAAUGUCUU against NKX2-3, the seed-corrected z-score stood at 0.184.
The value for UGGGAUACCCUCCUUGUCU against UBA52 was -2.1; that for UACUGAGAUAGUCAAAUUC against CYB5D1 was -0.0466; that for UUAUUGGUUGUGACUUUCC against TSLP was 0.686.
The value for AUAUUUCAUAUAGGCGAUG against PLA2G10 was -0.215; that for AACUGAAAUAGAAGUAUCC against TMED6 was -0.476.
Take UCUGGUUCUUUGUAAAGGC against S100A11P1: the seed-corrected z-score is -2.25.
The value for UGACUUUAAGUUUUGGGCC against LINC00999 was 0.159.
As for UAGUAUGAAAAUAGAAGUC against BTBD8, the seed-corrected z-score was 0.167.
The value for UUCCGUACAAAAUUGUGCA against ARAF was -0.24.
Turning to UCCAGUAACAAUUAAUGCC against LRRC37A, the seed-corrected z-score stood at 0.451.
As to AUGUUGCCCACGUCCUUGG against RABIF, the seed-corrected z-score was -3.06.
The value for UCAGGUAGCAGAGUACUGC against IL22RA1 was -0.631; that for UUCUCUCAAGCUUCAAUGG against ZNF286A was 0.716.
In turn, AAAAGUAUUACAAAAAGUG against MYOD1 had a seed-corrected z-score of -0.532.
The value for UUGGUUCCAUUGUAGGUCU against TSPAN3 was -0.422; that for UUUUCUGCAGCUUUAAGGG against IL17C was 1.34.
As for AAUGUUGUGAUUAAGUAAG against DFNB59, the seed-corrected z-score is -2.62.
The value for UUCUUGAUCAUCAUUCACC against SLC7A6OS was 0.569; that for UUCCGGAUAGCCUACAUCC against USP36 was -0.445.
The value for UUUGGUGCAAAGUCCAUGC against SKIV2L was -2.51.
Take AAUGGAUGCAGUGUCAAGC against PAK1IP1: the seed-corrected z-score was 1.75.
Sequence UCUUGGUCCUCUGGCAGUC against TMEM116 returned a seed-corrected z-score of -0.118.
Turning to UACCAGCUCACUGACAUGG against OR8B4, the seed-corrected z-score worked out at 0.0124.
On to AAACUUGUUUCUGCACAUG against OR2F1, for which the seed-corrected z-score stood at 1.3.
Turning to UUGGUAAACAUCUCCAGGC against TRIM63, the seed-corrected z-score is 1.24.
For AGUCGAAUAACAUAUAUCC against NBPF14, the seed-corrected z-score was -2.13.
The value for ACAGUAAUCCAUAUGGAGG against GPR139 was 0.177; that for AAACCUUCCAUUGUUGAGG against ACADVL was 0.629.
The value for UCAGGGCACAGCUAUAAGG against CPAMD8 was 0.0569; that for UUUUGGGCCUCUGAACUCC against LCE1B was 0.31.
Turning to UCAUAGUCGAUCACCACUG against COL23A1, the seed-corrected z-score was -0.458.
The value for UUAAUUCCCGUGCCCUUGG against PON2 was -3.2; that for UAUCAACUCAGUCCUCAGC against HPS6 was 0.543.
Take AACUUGAUCAAGUAGCUCG against EBLN1: the seed-corrected z-score is -0.0938.
The value for UUUGUUUCGCUGGUCUUUG against RYBP was -2.49.
The value for AAAGGUAGAAAGAAGGACU against ZDHHC8P1 was -0.722; that for UGAUCUAUCUUAGUCGCUC against POLQ was -0.0262.
For the sequence ACGGCCUCCACUAUGUUUC against RPS26P31, the seed-corrected z-score was 0.368.
The value for UACUGAUUGAGUGCCCUGC against FGGY was -5.78; that for UAUAACUUGUCGGAAACGC against NPIPB3 was 0.406.
Regarding UGGGUUCUCAGGAACGGGU against PNKD, the seed-corrected z-score was 1.76.
Sequence UUGCCUAUCUGGUUGAUGG against MATN1 showed a seed-corrected z-score of -0.472.
In the case of UAUCAUAUUUAAGAGACUG against TSSC1, the seed-corrected z-score stood at 0.912.
The value for UUCAAUGAUAAUAAGGUUG against SF3B3 was -3.05.
The value for UAGCCGCUGACUUUGAUGC against SLC39A13 was 0.264; that for UACCUCAUAGGAUAACACC against MPP4 was 0.19.
Take UCGCGGAUCUCCUUUGUGG against HMGN2P18: the seed-corrected z-score turned out to be -0.51.
The value for UUGAGUAUUCCGCUCGGGC against EDAR was -0.0352.
The value for ACAGGCUUUAUCAUACUGC against ZXDC was -0.245.
The value for UCACUUUGAACUUUCCGGC against SCP2D1 was -1.27; that for UUUGGUGCUUAGUUUGUUC against LOC642262 was -2.38.
Take AUAGGUUUCAGAGAGGUGU against CA1: the seed-corrected z-score worked out at 0.901.
In the case of UUGUUGGACAGUUGAAUCG against SEC62, the seed-corrected z-score is 0.834.
The value for UUAUAAAAUUUGGUGAUGG against CNNM2 was -2.17; that for UCAUCAUCCAAAGAUGUAC against C20orf196 was -1.47.
The value for UGUACGAUGAAGGUCAUGC against SLC34A2 was -0.00732; that for UCGAAGUUUACUGCGGUCC against HINFP was -2.19.
The value for UUCCCGUGAACCGUUGAUC against PNLIPRP3 was 0.389.
For UGCAGGAUGACCAAAGUGC against LGALS14, the seed-corrected z-score was 0.705.
The value for UUCGAUCAAAAUACAAGGC against GLDN was -0.856; that for UGAGAGUUAAAGGCCUUUC against ABHD14A was -2.97.
In the case of UCCAUAUCCCAUGACAUGC against SLC17A6, the seed-corrected z-score stood at -0.139.
Take UUCUGUAUCUGCUCCUUGU against PFDN2: the seed-corrected z-score was 1.09.
The value for UAUGAGUGCUCCACGAUGC against APOL3 was 0.115; that for UUGGAGAUAAGGGUUCUUG against MSTO1 was -2.21.
The value for UUUCUUAUCUCUGUUGUUC against CRCP was 0.4.
For the sequence UCCCGUUCAAUCUCCCACC against RNF113B, the seed-corrected z-score is -0.595.
The value for UUCAGCAUUACUCUCUGCG against RPL17P39 was -2.51.
On to UUUCCGUACAUGAAGCAGC against AGBL5, for which the seed-corrected z-score came to -0.0403.
On to UUUCGUAUAGAGCUUCUCC against DNAJC5B, for which the seed-corrected z-score is -0.0232.
For the sequence UGCUUGUCUCGGUUAAUGC against NCF2, the seed-corrected z-score was -0.104.
UAUUCUACCUCGUACCUCC against TBC1D22B: the seed-corrected z-score is -0.239.
The value for UAGUCGUCAAGCACUUGGU against SFTPB was -0.3.
The value for UGAGUUUCCACUUCCAGCC against UBQLN4 was -2.2; that for UUUGUCCUUAGUAAUGAAU against HOXA13 was -0.568.
The value for AAAUGUACCAAUACGUAGU against TMEM107 was -2.13; that for UUUCGAAUACCAGCUAUCC against KLHL7 was 0.0747.
Take UAAUAGACCACGGAGUCUU against TMEM130: the seed-corrected z-score was -3.42.
Sequence UAGCUUCAAUACUUCAUCC against LRRC27 yielded a seed-corrected z-score of -0.986.
As for AAAGCAGUUGGAACCGUUG against KRTAP24-1, the seed-corrected z-score came out at 0.448.
The value for UUAAUAAGACUUCAAGAUG against MYOCD was 0.454.
As to ACCUUGACCAGAAAGCUGC against C20orf27, the seed-corrected z-score is -0.672.
The value for UUAGCAGCUUGUUAAUUUC against ISY1 was -0.616; that for UCUGCUCCAAUAAUCCGGC against ANKS6 was 0.347; that for UUUAGCAACAGGUACAUUC against APBB1 was -0.4.
Consider AACUUGAGGAGGGUAAGUG against SERPINF2, for which the seed-corrected z-score was -2.44.
The value for UAUGCUUUCAAAAGAGUCC against ETS1 was -1.16.
The value for UUGUGAACUACUUCUAUCC against AKNA was 0.00206; that for UCUCCUCAAAGCACCAGCC against LOC653712 was -0.019; that for UCUCGUUCAGUUAUCUGCC against HECW2 was 0.826.
The value for UAUUCUUCAUUGGUAUCCC against TMEM27 was -0.429; that for AUCCAUGUCAGCGUGAGUC against PSD2 was -0.273; that for AAAUCUUGAUCUGUGACUC against EN2 was 0.225.
Turning to UAUCUAGCAGCUCUCCCAG against AMHR2, the seed-corrected z-score is 0.151.
As for AUAUGUUCGACUAUCAUGG against KATNBL1, the seed-corrected z-score is -3.24.
On to UCAUCCUCCAGGAUCAUGG against ZSCAN2, for which the seed-corrected z-score is -0.868.
The value for “UUAGUUGCAAGGCAUUCAG against FAM135A” was -4.23; that for UUUGUUCUGGAUGCCCUGC against WARSP1 was 0.407.
With UCAAGUAAACUAGUCGUUU against VKORC1L1, the seed-corrected z-score amounted to -0.26.
Regarding AAUAAAGACGGAUUUAUUC against HTATIP2, the seed-corrected z-score worked out at 0.204.
As for UUCGAUAGUAACAAAGUUC against PCDH9, the seed-corrected z-score is -2.03.
Turning to ACAGAUAUCACAGGUAACC against MCU, the seed-corrected z-score stood at 0.266.
On to UUACUGUCCAGAGCACUGA against SMARCD3, for which the seed-corrected z-score was -0.925.
AAGGUAGGCAAAAUUAUCC against GALNT16 had a seed-corrected z-score of 1.35.
Turning to UUCCGUUCCACCUCCAUCA against SPATC1, the seed-corrected z-score is -2.15.
Turning to UUCUUUAGCAACAUCACAG against CBR4, the seed-corrected z-score is 0.335.
Sequence UUGGUCUAGACUACUCUCC against KRT5 displayed a seed-corrected z-score of -0.431.
The value for UGCUGGUUCAACUCAUCGC against DLGAP3 was -2.34; that for UUGGACAUGAUGAAAUUCC against EML3 was 0.0247.
The value for UCAAAGUCGAUUUCAAUCU against BRD4 was -2.4.
The value for UUGAUCACCACUUCGGAGC against CHRM1 was -0.914.

The record behind these values is PubChem BioAssay AID1159506 (National Center for Advancing Translational Sciences (NCATS), 2015).
